Screening results from PubChem BioAssay.
Compounds with a hit are over-represented: about 14% of the library has one in this group of screens.
A350 autofl – compound fluoresces in the Alexa 350 spectral region; max dye-equivalent concentration, M; AID 590; 11% of 59,000 active; Compound autofluorescence, 340/450 nm, Alexa 350 dye-equivalents; stronger effect = higher value; in the data active = max dye-equivalent concentration above about 10 nM; inconclusive = mostly about 1.1 nM to 9.6 nM
HSD17B inhib – HSD17B dehydrogenase inhibition; recombinant HSD17B10, NADH fluorescence kinetic; Potency, µM (titrated, usually from 57.1 µM), for inactives: at the highest dose activity change, negative = inhibition, hits mostly inhibitors; 7.6% of 75,000 active; AID 893;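 also: the protocol describes HADH2 (HSD17B10) and not the HSD17B4 of the title; potency is read from the fitted curve at half-maximal effect; % is scaled to controls: 0 for no effect and ±100 for the full control effect; nearly all actives have a fitted effect of over 70% in size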
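Activity followed as NADH fluorescence increase (ex 360, em 450 nm) every 30 seconds for 4 min, using final 90 uM beta-hydroxybutyryl CoA and 1 mM NAD+. Recombinant His-tagged enzyme, 20 nM, pH 9.0 Tris buffer, 15 min compound preincubation.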
4-MU autofl – 4-MU region autofluorescence; 11% of 59,000 active; max dye-equivalent concentration, M; compound autofluorescence, 340/450 nm, 4-MU equivalents; stronger effect = higher value; in the data active = max dye-equivalent concentration above about 10 nM; inconclusive = mostly about 1.1 nM to 9.6 nM
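Intrinsic fluorescence at 340/450 nm (ex/em) was read after 15 min at room temperature in pH 8.0, 100 mM Tris. Each compound concentration expressed as 4-MU-equivalent concentration from a six-point 4-MU standard series on each plate.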
CRE Fsk mod – CRE-bla signaling modulation under forskolin stimulation; 2.5% of 71,000 active; Potency, µM (series often up to 38.2 µM), inactives show top-dose activity change, negative = inhibition, hits mostly activators; CHO CRE-bla reporter (cAMP response element driving beta-lactamase), forskolin EC10, beta-lactamase ratio; active = well fitted activation curve with a large enough effect in the signal ratio, with a control signal flat, not every such curve was filed as active; inconclusive = small, poorly fitted or top-dose-only effect, or effect the other way, or a change in a side signal; the % refers to the signal ratio; also: potency is read from the fitted curve at half-maximal effect; % of control where 0% means no effect
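qHTS titration format; CRE-bla CHO reporter; stimulus EC10 NKH 477, a water-soluble forskolin. Read: CCF4 460/530 nm ratio. Potency expressed as AC50 for activators or inhibitors.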
HADH2 inh – inhibitors of human HADH2 dehydrogenase | Q99714 | recombinant HADH2, NADH fluorescence, beta-hydroxybutyryl-CoA | Potency, µM (doses to about 57.1 µM), for the others: top-dose activity change, negative = inhibition, most hits filed as inhibitors | 3.4% of 73,000 active | AID 886; also: potency is read from the fitted curve at half-maximal effect; % is scaled to controls: 0 for no effect and ±100 for the full control effect; nearly all actives have a fitted effect of over 60% in size
Target sequence (Q99714 whole entry, looked up, one chain of several): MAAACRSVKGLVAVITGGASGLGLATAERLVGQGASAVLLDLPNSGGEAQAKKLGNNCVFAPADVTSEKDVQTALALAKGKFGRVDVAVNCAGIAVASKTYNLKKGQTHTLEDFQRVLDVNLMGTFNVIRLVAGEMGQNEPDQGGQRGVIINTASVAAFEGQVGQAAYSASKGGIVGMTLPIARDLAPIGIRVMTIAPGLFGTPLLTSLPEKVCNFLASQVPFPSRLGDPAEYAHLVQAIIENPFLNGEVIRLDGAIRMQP
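Buffer 100 mM Tris-HCl pH 9.0/0.01% Tween-20; HADH2 20 nM; NAD+ 1 mM; beta-hydroxybutyryl-CoA 90 uM (all final). 15 min cpd preincubation, RT.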
AID923 – qHTS Assay for Allosteric/Competitive Inhibitors of Caspase-1: Spectroscopic Profiling in AFC Spectral Region | Potency, µM (doses to about 57.5 µM), inactives show at the top dose fluorescence increase, usual class: activators | compound fluorescence, AFC spectral region (405/520 nm) | 1.1% of 75,000 active; also: potency is read from the fitted curve at half-maximal effect; 0% is about no effect
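Baseline compound fluorescence (AFC region, 405 nm ex/520 nm em) taken from the intercept of kinetic reads with 50 nM caspase-1 and 5 uM Ac-WEHD-AFC; normalized to an on-plate AFC standard curve; compounds titrated up to 57 uM.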
CHO tox 24h – reduces CRE-bla CHO cell viability after 24 hours; CRE-bla CHO viability, ATP luminescence, 24 h; AID 905; shares compounds with CRE Fsk mod; activity, negative = viability loss, % at 46.1 µM; 120 tested, under 10 active
CHO via 40h – reduces CRE-bla CHO cell viability after 40 hours. shares compounds with CRE Fsk mod. CRE-bla CHO viability, ATP luminescence, 40 h. Potency, µM, without a hit: max response, hits mostly inhibitors. 120 tested, under 10 active. AID 906
CRE-luc potent – confirmation of CRE signaling potentiators in HEK293 CREB reporter cells. HEK293 CRE-luc2P, NKH477 EC10 potentiation, luminescence, 4 h. shares compounds with CRE Fsk mod. Potency, µM (highest dose often 38.3 µM), for inactives: at the highest dose activity, positive = activation, hits mostly activators. 80% of 120 active
Numbers without * were called inactive; i = inactive; ? = inconclusive; / = no result shown; [ ] = remark or other dose. Unless noted, calls follow the shape of the dose curve; as a rule, active = well fitted curve in the direction sought with a large enough effect; inconclusive = small, poorly fitted or top-dose-only effect, or another doubt; inactive = no such curve, though single readings can be large; an effect the other way counts as inactive or inconclusive.

SMILES	A350 autofl	HSD17B inhib	4-MU autofl	CRE Fsk mod	HADH2 inh	AID923	CHO tox 24h	CHO via 40h	CRE-luc potent
C=CCN1C(=O)c2oc3ccccc3c(=O)c2C1c1ccc(O)c(OC)c1 (stereo not given)	/	/	/	/	/	/	6.0	-6.4%	12.6µM*
CCn1c2ccccc2c2nnc(SCN3C(=O)c4ccccc4C3=O)nc21	/	?	/	?	0.0%[11.4 µM]	0.8%	-11.7	-21.4%	2µM*
COCc1nnc(NS(=O)(=O)c2ccccc2)s1	?	-3.5%	?	-2.1%	-23.6%	-0.1%	/	/	/
COc1ccc(C2c3c(oc4ccccc4c3=O)C(=O)N2CCN2CCOCC2)cc1OC (stereo not given)	i	4.5%	i	16.8%	8.3%	1.3%	-2.6	-7.3%	14.1µM*
O=C(O)Cc1[nH]cnc1C(=O)O	i	5.0%[11.4 µM]	i	16.6%[7.6 µM]	?	4.5%[11.5 µM]	/	/	/
CCn1c2ccccc2c2cc(Nc3cc(C)nc4ncnn34)ccc21	/	-16.9%	/	0.794µM*	-16.3%	-5.6%	-24.4	?	8.7%
CO[C@H]1COC(=O)[C@@H](C)COC(=O)[C@@H](OCc2ccccc2)/C=C\[C@@H]1C	/	10.8%[11.4 µM]	/	/	10.3%[11.4 µM]	1.2%[11.5 µM]	/	/	/
O=C(Nc1ccc(Cl)cc1C(=O)Nc1ccncc1)c1ccco1	?	?	?	?	14.7%	-0.8%	/	/	/
CCCc1nc2oc3c(NCc4ccccn4)ncnc3c2c2c1COC(C)(C)C2	i	12.6µM*	i	0.794µM*	?	-1.2%	-9.5	-15.9%	0.398µM*
CC1=C(C(=O)NCc2ccccc2)C(c2cccs2)n2ncnc2N1 (stereo not given)	?	-5.3%	?	-5.0%	5.9%	4.3%	/	/	/
O=C(O)COC(=O)Cc1ccccc1Nc1c(Cl)cccc1Cl	i	0.9%[25.6 µM]	i	-7.9%[17.1 µM]	-9.3%[25.6 µM]	-0.2%[25.7 µM]	/	/	/
Cc1nn(-c2ccc(Cl)cc2)c2sc(C(=O)N3CCN(c4ccccn4)CC3)cc12	2.54e-08M*	1.5%	1.53e-08M*	9.0%	i	0.4%	-14.4	-11.9%	1.41µM*
COc1cccc(C(=O)N(Cc2cc3cc(C)ccc3[nH]c2=O)C(C)C)c1	?	?	?	-3.5%	-5.8%	-0.8%	/	/	/
Cn1c(C(=O)NC2CC2)cc2c(=O)n(C)c3ccccc3c21	/	?	/	5.01µM*	?	-2.1%	-8.5	-22.2%	10µM*
COc1cc(-c2nnc3sc(-c4ccco4)nn23)cc(OC)c1OC	?	1.6%	i	1µM*	-28.0%	3.6%	-6.9	-24.6%	3.16µM*
CCOC(=O)C1=C(CN2CCC(C)CC2)NC(=O)NC1c1ccc(Cl)cc1 (stereo not given)	i	-7.1%	i	12.6µM*	10.7%	-2.4%	-14.5	-36.0%	12.6µM*
Cc1ccc(C(=O)Nc2sc3c(c2C(=O)O)CCCCC3)o1	?	-5.8%	i	3.4%	-8.6%	-0.2%	/	/	/
CSc1nc2ccc(Nc3nc(N4CCOCC4)nc(N4CCOCC4)n3)cc2s1	/	25.1µM*	/	3.16µM*	6.4%[11.4 µM]	-1.8%	-21.6	?	0.631µM*
Cc1cc(C)n2nc(SCc3ncc(-c4ccccc4)o3)nc2n1	i	3.1%	i	?	-1.5%	-0.5%	/	/	/
CC(=O)OCC1OC(C#CCCc2ccccc2)C=CC1OC(C)=O (stereo not given)	/	-1.5%[11.4 µM]	/	/	-13.8%[11.4 µM]	-0.3%[11.5 µM]	/	/	/
Cc1ccccc1-c1cncnc1NC1CCNCC1	i	0.4%	i	-12.0%	-2.5%	-0.4%	/	/	/
COC(=O)Nc1nc2ccc(C(=O)c3cccs3)cc2[nH]1	i	-0.1%	i	0.0794µM*	8.8%	-2.3%	?	-18.7%	?
C=CCn1c(=O)/c(=C/c2cc(OC)c(OC)c(OC)c2)s/c1=C(/C#N)c1nc2ccccc2n1C	?	-3.7%	?	1µM*	9.2%	7.6%	-22.0	-27.6%	1µM*
O=S(=O)(Nc1cccc(-c2nc3cccnc3s2)c1)c1ccc2c(c1)OCCO2	/	-4.2%	/	3.16µM*	0.0%	6.3%	5.7	-14.1%	11.2µM*
O=C(O)CC(CC(=O)O)C(=O)O	i	9.1%[11.4 µM]	i	?	1.3%[11.4 µM]	-1.1%[11.5 µM]	/	/	/
SMILES	A350 autofl	HSD17B inhib	4-MU autofl	CRE Fsk mod	HADH2 inh	AID923	CHO tox 24h	CHO via 40h	CRE-luc potent
O=C(O)C[C@H](Cc1ccc2c(c1)OCO2)C(=O)O	i	1.9%[11.4 µM]	i	2.7%[7.6 µM]	-12.4%[11.4 µM]	-2.7%[11.5 µM]	/	/	/
Cn1c(/C(C#N)=C/C2CC=CCC2)nc2ccccc21 (stereo not given)	?	0.6%	i	-0.5%	0.1%	0.8%	-11.9	-16.0%	15.8µM*
O=C(Nc1ccccc1)N1CCCC2(CCN(C(=O)c3csnn3)CC2)C1	i	0.7%	i	-3.4%	0.1%	-0.7%	/	/	/
CCc1nc2oc(C(=O)c3ccccc3)c(N)c2c2c1COC(C)(C)C2	/	-4.5%	/	?	10.4%[11.4 µM]	2.2%	/	/	/
CC1(C)CO[C@H](CC(=O)O)CN1	/	-8.3%	/	-4.6%	6.0%	-0.6%	/	/	/
O=C(CSc1nc(Nc2ccccc2)nc(N2CCOCC2)n1)N1CCCC1	i	3.0%	i	?	0.6%	-1.7%	/	/	/
Cc1cnc(CNc2ccnc(-c3ccoc3)n2)cn1	i	-4.2%	i	9.2%	-22.6%	3.8%	/	/	/
O=C(Cc1ccccc1)Nc1nc2ccc(Cl)cc2c2nc(-c3ccco3)nn12	/	3.98µM*	/	?	-11.0%	3.4%	-7.6	-12.0%	?
Cn1c(SCC(=O)N2CCOCC2)nc2sc3c(c2c1=O)CCCC3	i	0.9%	i	15.4%	4.6%	1.5%	-6.9	-17.4%	3.55µM*
COc1cc(-c2nnc3sc(-c4ccccn4)nn23)cc(OC)c1OC	i	-12.7%	i	0.0251µM*	?	1.0%	-7.8	-17.1%	?
N#Cc1ccc(CN2CC3(CCN(C(=O)c4cc(C(F)(F)F)cc(C(F)(F)F)c4)CC3)C2)cc1	i	1.6%	i	-1.7%	-16.8%	3.2%	/	/	/
